PostGolgi ctrl = yeast control strain growth, post-Golgi counter-screen; efflux-deficient yeast background strain, growth absorbance A615, 16 h; 5% of 98,000 active; AID 738; inhibition, % at 10 µM
CYP2C19 inhib = inhibitors of human CYP2C19; inhibition, % at 5 µM; CYP2C19 Supersomes, luciferin-H EGE luminescence, 30 min; P33261; 21% of 96,000 active; AID 778;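 active means CYP2C19 inhibition above a set limit at 5 µM in the primary screen, cut at about 50% in these data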;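 further: plate controls were negative control wells for no effect and 2.5 mM tranylcypromine positive control for full effect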
PostGolgi yeast = growth inhibition of a yeast mutant, post-Golgi transport screen; inhibition, % at 10 µM; 0.9% of 98,000 active; post-Golgi transport phenotypic cell assay;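 further: yeast cells grown in 1536-well plates; yeast grown about 18 h at 30C before absorbance read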
CYP2C9 activ = increases human cytochrome P450 2C9 activity | activation factor at 5 µM | 1.4% of 96,000 active | recombinant CYP2C9, luciferin-H conversion, luminescence; active compounds read high; factor 1 = untreated enzyme, 0 = blocked;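 active means activation factor of 2 or more for CYP2C9 at a 5 µM dose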;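 further: 0 = sulfaphenazole-blocked wells and 1 = vehicle-only wells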
Target sequence (P11712 whole entry, looked up): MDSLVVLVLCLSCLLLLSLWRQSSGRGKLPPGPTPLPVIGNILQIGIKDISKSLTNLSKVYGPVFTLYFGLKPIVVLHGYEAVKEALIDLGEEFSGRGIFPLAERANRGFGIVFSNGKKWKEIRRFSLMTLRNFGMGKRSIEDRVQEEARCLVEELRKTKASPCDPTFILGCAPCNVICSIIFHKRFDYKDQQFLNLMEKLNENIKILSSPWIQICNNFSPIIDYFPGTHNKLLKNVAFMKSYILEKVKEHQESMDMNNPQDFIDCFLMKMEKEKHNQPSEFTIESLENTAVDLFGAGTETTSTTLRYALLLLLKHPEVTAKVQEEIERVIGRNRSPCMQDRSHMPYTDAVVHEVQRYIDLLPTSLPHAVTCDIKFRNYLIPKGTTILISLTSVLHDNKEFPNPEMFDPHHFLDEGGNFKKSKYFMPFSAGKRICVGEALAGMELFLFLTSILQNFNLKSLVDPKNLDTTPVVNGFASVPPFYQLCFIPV
CYP2C19 act = cytochrome P450 2C19 (human) activation. P33261. recombinant CYP2C19, luciferin-H EGE luminescence; active compounds read high; 0 = fully inhibited enzyme, 1 = untreated enzyme. activation factor at 5 µM. 96,000 tested, under 10 active. AID 1025;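 active means activation factor of at least 2 at 5 µM in the primary screen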;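 further: 0 = wells with 2.5 mM tranylcypromine and 1 = vehicle-only wells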
CYP2C9 inhib = human CYP2C9 inhibition; CYP2C9 Supersomes, luciferin-H conversion, luminescence; inhibition, % at 5 µM; 20% of 96,000 active; P11712;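 active means blocking of liver enzyme CYP2C9 beyond about 50% at 5 µM, limit read from the data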
* hit, by the source's call. This is a sample that favours compounds with a hit; in the whole collection about 32% have one here. Unless noted, no stated cut-off is given here; in the data, active means inhibition above about 30%; inactive means the rest.

`O=C(Nc1ccc(N2CCCCC2)c(Cl)c1)c1ccc2c(c1)OCCO2` gave PostGolgi ctrl 13, CYP2C19 inhib 30, PostGolgi yeast -1, CYP2C9 activ 0.3, CYP2C19 act 0.7 and CYP2C9 inhib 68*.
For COc1ccc(CCNc2nc3ccccc3n3nnnc23)cc1OC the results were PostGolgi ctrl -2, CYP2C19 inhib 32, PostGolgi yeast -17, CYP2C9 activ 0.9, CYP2C19 act 0.7 and CYP2C9 inhib 8.
For Cc1ccc(Cc2cnc(NC(=O)c3cccs3)s2)cc1 the results were PostGolgi ctrl 41*, CYP2C19 inhib 9, PostGolgi yeast 10, CYP2C9 activ 1.1, CYP2C19 act 0.9 and CYP2C9 inhib -6.
Screening CCCCCCCCS(=O)c1sc2nc(C)cc(C)c2c1N (stereo not given) returned PostGolgi ctrl 16, CYP2C19 inhib 88*, PostGolgi yeast -10, CYP2C9 activ 0.2, CYP2C19 act 0.1 and CYP2C9 inhib 79*.
For CCOC(=O)C1CCN(Cc2nc3ccc(Cl)cc3n2CCO)CC1 the results were PostGolgi ctrl 2, CYP2C19 inhib 26, PostGolgi yeast -2, CYP2C9 activ 0.9, CYP2C19 act 0.7 and CYP2C9 inhib 6.
`CCOC(=O)c1c(=O)n(O)c2ccc(C)cc2[n+]1[O-]` gave PostGolgi ctrl 2, CYP2C19 inhib -15, PostGolgi yeast -3, CYP2C9 activ 1.2, CYP2C19 act 1.2 and CYP2C9 inhib -18.
CCOC(=O)c1[nH]c2ccc(F)cc2c1NC(=O)C(C)N1CCc2cc(OC)c(OC)cc2C1 (stereo not given) was read as PostGolgi ctrl -5, CYP2C19 inhib 91*, PostGolgi yeast 4, CYP2C9 activ 0, CYP2C19 act 0.1 and CYP2C9 inhib 98*.
Screening O=C(CN1CCOCC1)NC1C2CC3CC(C2)CC1C3 (stereo not given) returned PostGolgi ctrl 7, CYP2C19 inhib -8, PostGolgi yeast 1, CYP2C9 activ 1.1, CYP2C19 act 1.1 and CYP2C9 inhib -10.
Screening CCOC(=O)C1CCCN(C(=O)c2ccccc2NC(C)=O)C1 (stereo not given) returned PostGolgi ctrl 16, CYP2C19 inhib 1, PostGolgi yeast -10, CYP2C9 activ 1, CYP2C19 act 1 and CYP2C9 inhib -4.
CNC(=O)CN(C1CCCCC1)S(=O)(=O)c1ccc(OC)c(Cl)c1 was read as PostGolgi ctrl 4, CYP2C19 inhib 16, PostGolgi yeast -2, CYP2C9 activ 0.8, CYP2C19 act 0.8 and CYP2C9 inhib 24.
`COc1ccc(OC)c(C2CC(=O)N3CN(c4cccc(Cl)c4)CSC3=C2C#N)c1` (stereo not given) gave PostGolgi ctrl 0, CYP2C19 inhib 70*, PostGolgi yeast 0, CYP2C9 activ 0.1, CYP2C19 act 0.3 and CYP2C9 inhib 90*.
For CCc1[nH]nc2c1C1(C(=O)N(Cc3ccccc3)c3ccccc31)C(C#N)=C(N)O2 (stereo not given) the results were PostGolgi ctrl 4, CYP2C19 inhib 85*, PostGolgi yeast 3, CYP2C9 activ 0.1, CYP2C19 act 0.1 and CYP2C9 inhib 88*.
O=C(NCC(=O)N(Cc1ccco1)C(C(=O)NC1CCCCC1)c1cccnc1)c1ccco1 (stereo not given) was read as PostGolgi ctrl 9, CYP2C19 inhib 19, PostGolgi yeast -4, CYP2C9 activ 0.8, CYP2C19 act 0.8 and CYP2C9 inhib 22.
COc1cc(SC)ccc1C(=O)N(C)Cc1ccccc1 was read as PostGolgi ctrl 8, CYP2C19 inhib 98*, PostGolgi yeast -1, CYP2C9 activ 1.4, CYP2C19 act 0 and CYP2C9 inhib -38.
Screening CN(CC(=O)Nc1ccccc1N1CCOCC1)S(=O)(=O)c1ccc(Cl)cc1 returned PostGolgi ctrl 24, CYP2C19 inhib 21, PostGolgi yeast 14, CYP2C9 activ 0.9, CYP2C19 act 0.8 and CYP2C9 inhib 6.
Screening NC(=O)c1c(NC(=O)CSc2nnc(-c3ccccc3)n2CC2CCCO2)sc2c1CCC2 (stereo not given) returned PostGolgi ctrl 16, CYP2C19 inhib 80*, PostGolgi yeast 13, CYP2C9 activ 0.1, CYP2C19 act 0.2 and CYP2C9 inhib 91*.
`CCC/C(O)=C1\C(=O)CC(c2ccccc2)CC1=NC` (stereo not given) gave PostGolgi ctrl 0, CYP2C19 inhib 7, PostGolgi yeast 3, CYP2C9 activ 1.2, CYP2C19 act 0.9 and CYP2C9 inhib -24.
`Cc1ccc(C(=O)ONc2ccc(N=NC(=O)c3ccccc3O)cc2)cc1` gave PostGolgi ctrl 0, CYP2C19 inhib 100*, PostGolgi yeast -11, CYP2C9 activ 0.1, CYP2C19 act 0 and CYP2C9 inhib 92*.
Screening CCOC(=O)C1=C(O)c2ccccc2C(=O)/C1=C\c1ccc(CC)cc1 returned PostGolgi ctrl 9, CYP2C19 inhib 89*, PostGolgi yeast 2, CYP2C9 activ 0, CYP2C19 act 0.1 and CYP2C9 inhib 97*.
For CC1=CC(C)(C)N2C(=O)C3(SCC(=O)N3c3ccc(F)cc3)c3cc(C)cc1c32 (stereo not given) the results were PostGolgi ctrl 50*, CYP2C19 inhib 48, PostGolgi yeast 4, CYP2C9 activ 0.4, CYP2C19 act 0.5 and CYP2C9 inhib 63*.
`COc1cccc(-c2cc(C(F)(F)F)nc(-n3cc(Cl)cn3)n2)c1` gave PostGolgi ctrl 10, CYP2C19 inhib 15, PostGolgi yeast 17, CYP2C9 activ 0.8, CYP2C19 act 0.8 and CYP2C9 inhib 18.
O=C(O)/C=C/c1cn(-c2ncc(C(F)(F)F)cc2Cl)c2ccccc12 was read as PostGolgi ctrl 11, CYP2C19 inhib -2, PostGolgi yeast 13, CYP2C9 activ 1, CYP2C19 act 1 and CYP2C9 inhib -3.
CCc1cc2c(NCCO)ncnc2s1 was read as PostGolgi ctrl 9, CYP2C19 inhib -13, PostGolgi yeast -2, CYP2C9 activ 1.1, CYP2C19 act 1.1 and CYP2C9 inhib -5.
COc1cccc(C2=N/C(=C\N(C)C)C(=O)O2)c1 was read as PostGolgi ctrl 8, CYP2C19 inhib 63*, PostGolgi yeast 11, CYP2C9 activ 0.7, CYP2C19 act 0.4 and CYP2C9 inhib 30.
Screening Oc1ccc2[nH]cnc2c1CN1CCCCC1 returned PostGolgi ctrl 0, CYP2C19 inhib 9, PostGolgi yeast 12, CYP2C9 activ 1.1, CYP2C19 act 0.9 and CYP2C9 inhib -15.
CC(=O)c1coc2ccc(OCC(=O)O)cc12 was read as PostGolgi ctrl 3 and PostGolgi yeast -1.
COc1ccc(-n2nnnc2SCC(=O)N2CCOCC2)cc1 was read as PostGolgi ctrl 0, CYP2C19 inhib 14, PostGolgi yeast -2, CYP2C9 activ 0.9, CYP2C19 act 0.9 and CYP2C9 inhib 7.
CCC(Oc1ccccc1)C(=O)N1CC(C)CC(C)C1 (stereo not given) was read as PostGolgi ctrl -4, CYP2C19 inhib 51*, PostGolgi yeast -6, CYP2C9 activ 0.9, CYP2C19 act 0.5 and CYP2C9 inhib 12.

Screens deposited in PubChem BioAssay by several laboratories.
